Assay results taken from PubChem BioAssay (NCATS).
Inconclusive results are not listed. Active and inactive are the calls of the source. Unless noted, calls come from the whole dose curve; as a rule, active = well fitted curve in the direction sought with a large enough effect; inconclusive = small, poorly fitted or top-dose-only effect, or another doubt; inactive = no such curve, though single readings can be large; an effect the other way counts as inactive or inconclusive.

Legend:
[1] = system: Zika virus NS2B-NS3 protease (linked construct); assay: Primary screen NINDS Rhodamine qHTS for Zika virus inhibitors (AID 1347160)
How it was run: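 Kinetic fluorescence (Ex 480 nm, Em 540 nm) over 15 min with 1.5 microM Rhodamine110 peptide and 25 nM linked protease.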

[2] = OV-KATE Cancer Cell Toxicity qHTS against the NCATS CANVASS Library (AID 1347345)
How it was run: (§1)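 ATP content after 72 h treatment, detected by CellTiter-Glo luminescence (15min room-temperature development), reflects cell viability. Wells contained 1000 cells and received compounds at 11 concentrations.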

[3] = HPAF-II Cancer Cell Toxicity qHTS against the NCATS CANVASS Library (AID 1347346)
How it was run: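 HPAF-II cells at 1000 cells/well were treated with an 11-point concentration series for 72 hours at 37 degrees C. Viability read by CellTiter-Glo luminescence.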

[4] = UWB1.289 Cancer Cell Toxicity qHTS against the NCATS CANVASS Library (AID 1347347)
How it was run: as §1

[5] = OV-SAHO Cancer Cell Toxicity qHTS against the NCATS CANVASS Library (AID 1347348)
How it was run: as §1

[6] = Panc-1005 Cancer Cell Toxicity qHTS against the NCATS CANVASS Library (AID 1347349)
How it was run: as §1

[7] = SW1088 Cancer Cell Toxicity qHTS against the NCATS CANVASS Library (AID 1347350)
How it was run: as §1

[8] = COV-362 Cancer Cell Toxicity qHTS against the NCATS CANVASS Library (AID 1347352)
How it was run: (§2)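 Cells at 1000/well were given compound 4 h after plating in an 11-point series. Viability was read by CellTiter-Glo luminescence after 72 h at 37 degrees C.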

[9] = UWB1.289-WTBRCA1 Cancer Cell Toxicity qHTS against the NCATS CANVASS Library (AID 1347354)
How it was run: as §2

[10] = HPAF-II 24hr Apoptosis Induction qHTS against the NCATS CANVASS Library (AID 1347356)
How it was run: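 HPAF-II cells (500/well) exposed to compounds in 11-point series for 24 h at 37 degrees C; caspase-3/7 activity read by Caspase-Glo luminescence after 15 min at room temperature. Doxorubicin titration as control.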

[11] = HEK293 18hr Apoptosis Induction qHTS against the NCATS CANVASS Library (AID 1347357)
How it was run: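 Natural products applied to HEK293 for 18 hr; Caspase-Glo 3/7 readout.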

[12] = HEK293 24hr Apoptosis Induction qHTS against the NCATS CANVASS Library (AID 1347359)
How it was run: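 Caspase-3/7 activation measured as luminescence from the DEVD-based Caspase-Glo reagent, 15 min at room temperature, following 24-hour compound treatment of HEK293 cells.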

[13] = system: NAD(P)H diaphorase (Clostridium kluyveri); assay: Diaphorse counterscreen qHTS: Assay Interference Panel against the NCATS CANVASS Library (AID 1347362)
How it was run: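 Counterscreen for coupling-enzyme interference: resorufin fluorescence from resazurin/NADH turnover, read after 5 min at room temperature. Compounds were tested over an 11-point series after 15 min dark preincubation with diaphorase in PBS-Tween.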

[14] = molecular target: Luciferin 4-monooxygenase (Photinus pyralis) (UniProt P08659); assay: Firefly luciferase counterscreen qHTS: Assay Interference Panel against the NCATS CANVASS Library (AID 1347363)
How it was run: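 Luminescence inhibition readout: compounds (11-point qHTS) sat 15 min at room temperature with substrate mix (0.013 mM luciferin and ATP), then firefly luciferase was added and signal read 5 min later.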

[15] = SDT Cancer Cell Toxicity qHTS against the NCATS CANVASS Library (AID 1347365)
How it was run: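 SDT dog glioma cells (500/well) exposed to an 11-point compound series for 72 hr at 37C, 5% CO2. Cytotoxicity read as ATP content by CellTiterGlo luminescence; bortezomib titration as control.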

[16] = KB-3-1 Cancer Cell Toxicity qHTS against the NCATS CANVASS Library (AID 1347366)
How it was run: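 Cytotoxicity toward KB-3-1 cells (500/well, DMEM + 10% FBS) was scored by CellTiter-Glo luminescence following 72 hr exposure at 37C, with bortezomib titrated as control.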

[17] = G06 Cancer Cell Toxicity qHTS against the NCATS CANVASS Library (AID 1347368)
How it was run: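 G06 dog glioma cells, 500 per well, exposed 72 hr at 37C, 5% CO2 to compounds in an 11-point series. Cytotoxicity read as ATP content by CellTiterGlo luminescence.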

[18] = MCF7 Cancer Cell Toxicity qHTS against the NCATS CANVASS Library (AID 1347369)
How it was run: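 This 72 hr qHTS scored MCF7 viability by CellTiterGlo luminescence, with 500 cells/well; bortezomib titration ran as control.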

[19] = qHTS for ATAD5 Antagonist screened against the NCATS CANVASS Library (AID 1347370)
How it was run: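 HEK293T cells with stably integrated ATAD5-luciferase reporter, 2000/well, 5 h attachment; compounds plus 10 µM 5-fluorouridine, 16 h at 37 °C. Luciferase luminescence read, with CellTiter-Fluor viability read first.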

[20] = J3T Cancer Cell Toxicity qHTS against the NCATS CANVASS Library (AID 1347371)
How it was run: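 J3T dog glioma cells, 500 per well, treated 72 h at 37C with compounds (11-point qHTS); viability from ATP content by CellTiterGlo luminescence; bortezomib titration as control.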

[21] = molecular target: Nuclear receptor subfamily 1 group I member 3 (Homo sapiens) (UniProt Q14994); assay: qHTS for Constitutive Androstane Receptor (CAR) Antagonist screened against the NCATS CANVASS Library (AID 1347372)
How it was run: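 HepG2-CYP2B6-hCAR double-stable cells plated, 4hr attach; cpd pin-transferred; CITCO 50 nM final; 24hr 37C/5% CO2; CellTiter-Fluor 1hr (fluorescence), then ONE-Glo luminescence.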

[22] = molecular target: Nuclear receptor subfamily 1 group I member 3 (Homo sapiens) (UniProt Q14994); assay: qHTS for Constitutive Androstane Receptor (CAR) Agonist screened against the NCATS CANVASS Library (AID 1347373)
How it was run: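 HepG2 cells stably carrying hCAR and a CYP2B6-2.2kb luciferase reporter, treated 24hr at 37C with compounds plus 1.5uM PK11195; activation by ONE-Glo luminescence, viability by CellTiter-Fluor.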

[23] = Inflammasome Signaling qHTS Counterscreen: IL-1-beta AlphaLISA counterscreen against the NCATS CANVASS Library (AID 1347381)
How it was run: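 Cell-free interference check: compounds added to medium spiked with 4 pg purified IL-1β. Anti-IL-1β acceptor beads (6 ug/mL) with 0.6 nM biotinylated antibody added for 1 h at RT, then streptavidin donor beads (24 ug/mL) for 30 min in the dark. AlphaLISA read at 680/615 nm.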

[24] = Cytotoxicity qHTS for assessment of Hepg2 cells membrane integrity screened against the NCATS CANVASS Library (AID 1347387)
How it was run: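 HepG2 cells (2000/well) attached overnight, then exposed 5 hr at 37C to compounds in an 11-point series (0.59 nM - 46 uM final). LDH release from damaged membranes read fluorometrically (CytoTox-ONE; 560/590 nm) after 10 min at room temperature.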

[25] = qHTS for Activators of p53 Stress Response Pathway screened against the NCATS CANVASS Library (AID 1347388)
How it was run: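 Beta-lactamase reporter driven by p53 response elements in HCT-116 cells, read as the 460 nm/530 nm emission ratio after CCF4 loading, following 16 h of exposure to an 11-point series. Cell viability was measured in the same wells by CellTiter-Glo luminescence.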

[26] = qHTS assay for small molecule disruptors of mitochondrial membrane potential screened against the NCATS CANVASS Library (AID 1347389)
How it was run: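 HepG2 cells (2,000/well) plated overnight, then exposed to compounds in 11-point qHTS series for 1 h at 37C before 30 min Mito-MPS dye; depolarization read as fall in red aggregate (590 nm) to green monomer (535 nm) fluorescence.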

[27] = Secretion counterscreen for inhibitors of the SERCaMP assay screened against the NCATS CANVASS Library (AID 1347390)
How it was run: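 Natural products are titrated in an 11-point series up to 77 uM onto SH-SY5Y-GLuc STOP cells for 20 h. Secreted reporter activity is measured as coelenterazine-driven luminescence, with Brefeldin A on each plate.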

[28] = qHTS for activators of Nrf2/ARE signaling pathway screened against the NCATS CANVASS Library (AID 1347391)
How it was run: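 ARE-bla HepG2 beta-lactamase reporter cells exposed to compounds for 16 h at 37C; CCF4 substrate 2 h, fluorescence at ex 405 nm, em 460/530 nm. Viability by CellTiter-Glo luminescence.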

[29] = qHTS for activators of dead-cell proteases activity screened against the NCATS CANVASS Library (AID 1347392)
How it was run: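 Compounds are pin-transferred onto attached HepG2 cells, giving 11 final concentrations. After 5 h at 37C, AAF-aminoluciferin reagent is added and luminescence is recorded at room temperature.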

[30] = qHTS for inhibitors of ER calcium dysfunction: SERCaMP assay screened against the NCATS CANVASS Library (AID 1347393)
How it was run: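 Thapsigargin-induced ER calcium depletion drives GLuc-SERCaMP secretion from SH-SY5Y cells; compounds given 16 h beforehand were scored by lowered coelenterazine luminescence after 4 h challenge.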

[31] = Vero-766 cells viability qHTS against the NCATS CANVASS Library: Counterscreen for Zika virus inhibition assay (AID 1347394)
How it was run: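 Counterscreen for toxicity: Vero 766 cells exposed 72 h to an 11-point compound series, viability by CellTiter-Glo.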

[32] = qHTS for inhibitors of Wild type Zika virus screened against the NCATS CANVASS Library (AID 1347396)
How it was run: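 Protection against wild-type Zika cytopathic effect is measured in African green monkey Vero 766 cells exposed to an 11-point compound series. Surviving cells are quantified by CellTiter Glo luminescence after 72 h.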

[33] = qHTS for inhibitors of Rabies Virus screened against the NCATS CANVASS Library (AID 1347402; calls by dose curve)
[34] = Primary qHTS for small molecule stabilizers of the endoplasmic reticulum resident proteome: Secreted ER Calcium Modulated Protein (SERCaMP) assay (AID 1508630)
How it was run: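 GLuc-SERCaMP-expressing SH-SY5Y cells, pretreated 16 h with compound, are challenged with thapsigargin to empty ER calcium stores; after 4 h, coelenterazine is added directly to the medium and luminescence is imaged.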

Measured: Potency

Nuclear receptor subfamily 1 group I member 3 (Homo sapiens), sequence (Q14994 whole entry, looked up): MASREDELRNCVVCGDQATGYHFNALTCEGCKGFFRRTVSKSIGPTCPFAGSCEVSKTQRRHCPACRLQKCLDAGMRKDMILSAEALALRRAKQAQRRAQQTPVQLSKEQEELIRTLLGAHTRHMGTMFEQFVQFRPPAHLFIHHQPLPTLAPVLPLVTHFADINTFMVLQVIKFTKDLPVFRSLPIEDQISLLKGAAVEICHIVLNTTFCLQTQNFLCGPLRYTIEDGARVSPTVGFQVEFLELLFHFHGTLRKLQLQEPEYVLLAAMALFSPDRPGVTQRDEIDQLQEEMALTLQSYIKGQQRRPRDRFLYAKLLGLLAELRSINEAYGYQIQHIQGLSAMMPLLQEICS
Luciferin 4-monooxygenase (Photinus pyralis), sequence (P08659 whole entry, looked up): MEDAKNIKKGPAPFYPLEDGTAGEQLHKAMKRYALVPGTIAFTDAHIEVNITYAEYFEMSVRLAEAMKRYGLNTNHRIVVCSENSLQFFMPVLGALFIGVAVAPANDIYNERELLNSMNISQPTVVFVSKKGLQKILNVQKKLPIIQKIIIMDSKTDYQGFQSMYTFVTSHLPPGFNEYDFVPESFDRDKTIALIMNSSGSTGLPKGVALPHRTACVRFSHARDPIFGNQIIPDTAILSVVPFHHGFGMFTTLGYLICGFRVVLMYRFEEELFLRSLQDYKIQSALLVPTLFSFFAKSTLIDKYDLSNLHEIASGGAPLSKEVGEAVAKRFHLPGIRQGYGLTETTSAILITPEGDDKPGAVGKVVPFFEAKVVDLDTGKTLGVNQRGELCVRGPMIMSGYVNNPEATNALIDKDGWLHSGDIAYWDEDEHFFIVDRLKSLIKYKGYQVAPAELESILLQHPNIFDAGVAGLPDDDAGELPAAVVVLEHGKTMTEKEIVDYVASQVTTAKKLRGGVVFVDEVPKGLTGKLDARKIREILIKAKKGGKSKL

CC1=CC(=O)C2=C(C)C[C@H](O)[C@@H]3[C@H](OC(=O)[C@@H]3C)[C@@H]12
inactive: [2] | [3] | [4] | [5] | [6] | [7] | [8] | [9] | [10] | [11] | [12] | [13] | [14] | [15] | [16] | [17] | [18] | [19] | [20] | [21] | [22] | [23] | [24] | [25] | [26] | [27] | [29] | [31] | [32] | [33]
active: [1] 49.3 µM | [28] 13.2 µM | [30] 34.3 µM

Clc1ccc(C2CC3CCC2N3)cn1 (centres undefined)
inactive: [34]
